“And” between values parts separate entries of the source, which are not always exact repeats. Equal values may be shown once. Records with an inconclusive call do not appear. The source made the active and inactive calls. Unless noted, calls follow the shape of the dose curve; as a rule, active = well fitted curve in the direction sought with a large enough effect; inconclusive = small, poorly fitted or top-dose-only effect, or another doubt; inactive = no such curve, though single readings can be large; an effect the other way counts as inactive or inconclusive.
Assays:
[1] = Primary qHTS for inhibitors of nuclear receptor binding SET domain protein 2 (NSD2) in an RCH-ACV wild type WT cells (2C) (AID 1645877); also: nearly all actives have a fitted effect of over 70% in size; also: potency is read from the fitted curve at half-maximal effect
[2] = target: Rap guanine nucleotide exchange factor 3 (Homo sapiens) (UniProt O95398); test: Confirmatory qHTS for antagonist of cAMP-regulated guanine nucleotide exchange factor 3 (EPAC1) (AID 1645880); also: nearly all actives have a fitted effect of over 55% in size; also: potency is read from the fitted curve at half-maximal effect
Procedure, shortened: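 Released BODIPY-GDP fluoresces less than Rap1-bound BODIPY-GDP; the signal is followed at 480/540 nm at 5-min intervals over 30 min, after 5 min at room temperature. Reactions contain 100 nM EPAC1, 250 nM RAP1B-BODIPY-GDP and 50 uM GDP; results are normalized to ATA and DMSO.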

[3] = target: Rap guanine nucleotide exchange factor 3 (Homo sapiens) (UniProt O95398); test: Confirmatory qHTS for agonist of cAMP-regulated guanine nucleotide exchange factor 3 (EPAC1) (AID 1645881); also: nearly all actives have a fitted effect of over 75% in size; also: potency is read from the fitted curve at half-maximal effect
[4] = target: Rap guanine nucleotide exchange factor 4 (Homo sapiens) (UniProt Q8WZA2); test: Confirmatory qHTS for agonist of cAMP-regulated guanine nucleotide exchange factor 4 (EPAC2) (AID 1645884);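 also: nucleotide exchange releases bodipy-GDP from Rap1 and this lowers its fluorescence; nearly all actives have a fitted effect of over 65% in size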; also: potency is read from the fitted curve at half-maximal effect
[5] = target: Rap guanine nucleotide exchange factor 4 (Homo sapiens) (UniProt Q8WZA2); test: Confirmatory qHTS for antagonist of cAMP-regulated guanine nucleotide exchange factor 4 (EPAC2) (AID 1645885); also: nearly all actives have a fitted effect of over 25% in size; also: potency is read from the fitted curve at half-maximal effect; as to activity change, negative = inhibition: % is scaled to controls: 0 for no effect and ±100 for the full control effect
[6] = target: Rap guanine nucleotide exchange factor 3 (Homo sapiens) (UniProt O95398); test: Counterscreen qHTS for antagonist of cAMP-regulated guanine nucleotide exchange factor 3 (EPAC1) (AID 1645888); also: % of control where 0% means no effect
Procedure, shortened: (§1)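 Rap1B–BODIPY-GDP (250 nM) with 50 uM GDP; compounds pin-transferred to 9.74 nM–152 uM final (activator) or from 7.32 nM upwards (inhibitor). Fluorescence Ex/Em 480/540 nm read at 5 and 30 min, then after adding cAMP or buffer, at room temperature.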

[7] = target: Rap guanine nucleotide exchange factor 3 (Homo sapiens) (UniProt O95398); test: Counterscreen qHTS for agonist of cAMP-regulated guanine nucleotide exchange factor 3 (EPAC1) (AID 1645889); also: % of control where 0% means no effect; nearly all actives have a fitted effect of over 40% in size
Procedure, shortened: as §1

[8] = target: Catechol O-methyltransferase (Homo sapiens) (UniProt P21964); test: Confirmatory Screen for Target Class Profiling of Small Molecule Inhibitors of Methyltransferases (AID 1745852; calls by dose curve; also: potency is read from the fitted curve at half-maximal effect; as to activity change, negative = inhibition: % is scaled to controls: 0 for no effect and ±100 for the full control effect); details: MTase-Glo luminescence, SAH detection, recombinant enzyme; measured here: COMT max response; stronger effect = lower value
[9] = target: Guanidinoacetate N-methyltransferase (Homo sapiens) (UniProt Q14353); test: as above; details: MTase-Glo luminescence, SAH detection, recombinant enzyme; activity change, negative = inhibition: at 57.3 µM (top of the series)
[10] = Primary qHTS for inhibitors of nuclear receptor binding SET domain protein 2 (NSD2) in an isogenic RCH-ACV NSD2 p.E1099K mutant (9B) (AID 1645876); also: nearly all actives have a fitted effect of over 70% in size; also: potency is read from the fitted curve at half-maximal effect

Sequence of Rap guanine nucleotide exchange factor 4 (Homo sapiens) (Q8WZA2 whole entry, looked up): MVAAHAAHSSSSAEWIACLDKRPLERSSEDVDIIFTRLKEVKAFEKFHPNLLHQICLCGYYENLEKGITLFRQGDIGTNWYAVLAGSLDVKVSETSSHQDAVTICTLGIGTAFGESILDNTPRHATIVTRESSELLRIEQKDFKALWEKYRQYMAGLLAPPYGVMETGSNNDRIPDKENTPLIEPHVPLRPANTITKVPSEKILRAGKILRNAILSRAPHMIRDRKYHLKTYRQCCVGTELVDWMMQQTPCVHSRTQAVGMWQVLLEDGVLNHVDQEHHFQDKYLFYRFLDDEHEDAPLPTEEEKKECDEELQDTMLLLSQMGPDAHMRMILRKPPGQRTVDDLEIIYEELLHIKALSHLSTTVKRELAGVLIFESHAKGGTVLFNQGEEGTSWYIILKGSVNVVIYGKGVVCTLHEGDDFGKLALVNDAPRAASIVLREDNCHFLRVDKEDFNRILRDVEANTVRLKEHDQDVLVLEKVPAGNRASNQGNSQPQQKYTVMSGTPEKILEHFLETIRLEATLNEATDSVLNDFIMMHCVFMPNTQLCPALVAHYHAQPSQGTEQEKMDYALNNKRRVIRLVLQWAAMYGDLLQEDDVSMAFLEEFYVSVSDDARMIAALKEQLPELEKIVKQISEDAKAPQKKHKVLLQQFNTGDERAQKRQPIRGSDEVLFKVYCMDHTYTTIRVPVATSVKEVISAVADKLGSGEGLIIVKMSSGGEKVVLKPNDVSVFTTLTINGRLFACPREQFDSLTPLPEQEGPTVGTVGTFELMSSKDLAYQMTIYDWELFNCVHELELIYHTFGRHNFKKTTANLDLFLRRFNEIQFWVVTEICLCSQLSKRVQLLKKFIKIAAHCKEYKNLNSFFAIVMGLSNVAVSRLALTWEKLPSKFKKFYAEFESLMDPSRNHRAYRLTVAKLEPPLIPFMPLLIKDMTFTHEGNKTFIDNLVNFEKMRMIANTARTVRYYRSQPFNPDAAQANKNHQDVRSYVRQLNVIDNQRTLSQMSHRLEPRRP
Sequence of Catechol O-methyltransferase (Homo sapiens) (P21964 whole entry, looked up): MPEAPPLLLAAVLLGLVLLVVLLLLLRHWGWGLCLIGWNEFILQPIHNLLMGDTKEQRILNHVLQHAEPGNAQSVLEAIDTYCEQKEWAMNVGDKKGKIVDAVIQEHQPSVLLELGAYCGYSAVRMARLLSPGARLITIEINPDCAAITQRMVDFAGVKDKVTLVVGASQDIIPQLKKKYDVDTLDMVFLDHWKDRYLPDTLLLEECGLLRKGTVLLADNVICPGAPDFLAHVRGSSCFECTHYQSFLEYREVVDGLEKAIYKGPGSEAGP
Sequence of Rap guanine nucleotide exchange factor 3 (Homo sapiens) (O95398 whole entry, looked up): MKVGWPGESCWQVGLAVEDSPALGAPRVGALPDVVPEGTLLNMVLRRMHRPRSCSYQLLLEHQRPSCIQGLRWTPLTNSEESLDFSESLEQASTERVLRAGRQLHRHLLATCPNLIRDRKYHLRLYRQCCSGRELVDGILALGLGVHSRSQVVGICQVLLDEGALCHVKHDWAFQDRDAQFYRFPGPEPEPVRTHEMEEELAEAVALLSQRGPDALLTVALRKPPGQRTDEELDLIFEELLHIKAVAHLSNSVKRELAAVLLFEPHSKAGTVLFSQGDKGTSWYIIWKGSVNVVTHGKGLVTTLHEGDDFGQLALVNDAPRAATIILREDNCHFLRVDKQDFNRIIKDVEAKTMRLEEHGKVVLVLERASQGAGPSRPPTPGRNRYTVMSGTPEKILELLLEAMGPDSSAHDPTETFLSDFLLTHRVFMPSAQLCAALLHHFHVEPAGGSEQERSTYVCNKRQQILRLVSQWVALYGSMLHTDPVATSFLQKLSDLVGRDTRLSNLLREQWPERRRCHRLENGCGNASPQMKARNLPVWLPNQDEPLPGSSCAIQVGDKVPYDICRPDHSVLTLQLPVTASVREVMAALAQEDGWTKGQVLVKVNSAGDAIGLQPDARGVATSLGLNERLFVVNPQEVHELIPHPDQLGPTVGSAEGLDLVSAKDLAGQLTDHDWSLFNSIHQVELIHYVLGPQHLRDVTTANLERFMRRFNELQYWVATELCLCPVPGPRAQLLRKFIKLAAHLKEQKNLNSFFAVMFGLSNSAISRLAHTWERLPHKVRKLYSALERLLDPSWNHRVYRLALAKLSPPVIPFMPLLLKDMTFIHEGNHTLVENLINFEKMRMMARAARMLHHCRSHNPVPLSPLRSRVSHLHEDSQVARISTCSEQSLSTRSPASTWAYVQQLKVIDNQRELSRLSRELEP

## O=C1Nc2ccc(I)cc2/C1=C/c1cc(Br)c(O)c(Br)c1
[1]
  Potency: inactive
[2]
  Potency: 19.8 µM (active)
[3]
  Potency: inactive
[4]
  Potency: inactive
[5]
  Potency: 35 µM (active)

## COc1ccc(CCn2nnnc2C2(c3ccc(C)cc3)CC2)cc1
[2]
  Potency: inactive
[3]
  Potency: inactive

## Nc1ncnc2c1nc(Sc1ccc(Cl)cc1)n2[C@H]1OC2COP(=O)(O)O[C@@H]2C1O (some centres undefined)
[2]
  Potency: 0.789 µM (active)
[3]
  Potency: 998 nM (active)
[4]
  Potency: 1.77 µM (active)
[5]
  Potency: 1.97 µM (active)

## CCCc1c(OCCCOc2ccc(OCC(=O)O)cc2)ccc(C(C)=O)c1O
[1]
  Potency: inactive
[3]
  Potency: inactive
[4]
  Potency: inactive
[5]
  Potency: 15.6 µM (active)
[6]
  outcome: inactive
[7]
  outcome: inactive
[8]
  activity: 14.3%
[9]
  activity change, negative = inhibition: 1.18%

## c1ccc(C(NCc2cccnc2)(c2ccccc2)c2ccccc2)cc1
[2]
  Potency: inactive
[3]
  Potency: inactive
[5]
  Potency: 1.11 µM (active)

## C[C@H](NC(=O)/C(C#N)=C/c1ccc(O)c(O)c1)c1ccccc1
[3]
  Potency: inactive
[4]
  Potency: inactive
[5]
  Potency: inactive
[8]
  activity: 72.5%
[9]
  activity change, negative = inhibition: 2.74%

## O=C1Cc2c([nH]c3ccc(Br)cc23)-c2ccccc2N1
[10]
  Potency: 6.51 µM (active)
[1]
  Potency: 5.8 µM (active)

## N#Cc1cc([N+](=O)[O-])c2sc(C(N)=O)[n+]([O-])c2c1
[10]
  Potency: 8.2 µM (active)
[1]
  Potency: 10.3 µM (active)

## CCCC[C@@]1(C2CCCC2)Cc2cc(OCC(=O)O)c(Cl)c(Cl)c2C1=O
[3]
  Potency: inactive
[4]
  Potency: inactive
[5]
  Potency: 6.01 µM (active) and 3.5 µM (active)
[6]
  outcome: inactive
[7]
  outcome: inactive
[8]
  activity: 8.39%
[9]
  activity change, negative = inhibition: 7.65%

## CC(/C=C/c1cccc(Oc2ccc(F)cc2)c1)N(O)C(N)=O (centres undefined)
[2]
  Potency: inactive
[3]
  Potency: inactive
[4]
  Potency: inactive
[5]
  Potency: 44.1 µM (active)

## CC(=O)N[C@@H](Cc1c[nH]c2ccccc12)C(=O)OCc1cc(C(F)(F)F)cc(C(F)(F)F)c1
[3]
  Potency: inactive
[4]
  Potency: inactive
[5]
  Potency: 35 µM (active)

## CNCCc1cnc(CCC(c2ccccc2)c2ccccc2)[nH]1
[8]
  activity: -11%
[9]
  activity change, negative = inhibition: 3.35%

## CN(C)S(=O)(=O)c1ccc2c(c1)/C(=C/c1cc3c([nH]1)CCCC3)C(=O)N2
[1]
  Potency: 2.59 µM (active)

## COc1cc(/C=C(\C#N)C(=O)Nc2nnc(C(F)(F)F)s2)ccc1OCc1ccc(C(F)(F)F)cc1C(F)(F)F
[10]
  Potency: inactive
[1]
  Potency: inactive

## Cn1c(=O)c2[nH]c(-c3ccc(S(=O)(=O)O)cc3)nc2n(C)c1=O
[8]
  activity: -8.67%
[9]
  activity change, negative = inhibition: 1.75%

## Nc1ncnc2c1nc(Br)n2C1OC2COP(=O)(O)O[C@@H]2C1O (some centres undefined)
[2]
  Potency: 3.14 µM (active)
[3]
  Potency: 4.46 µM (active) and 3.97 µM (active)
[4]
  Potency: 3.54 µM (active) and 3.16 µM (active)
[5]
  Potency: 5.55 µM (active) and 3.93 µM (active)

## O=C(O)C1=CC(=C(c2ccc(O)c(C(=O)O)c2)c2ccc(O)c(C(=O)O)c2)C=CC1=O
[8]
  activity: -24.2%
[9]
  Potency: 24.3 µM (active)

## COC(=O)C1=C(C)NC(C)=C([N+](=O)[O-])C1c1ccccc1C(F)(F)F (centres undefined)
[3]
  Potency: inactive
[4]
  Potency: inactive
[5]
  Potency: inactive
[6]
  outcome: inactive
[7]
  outcome: inactive

## C[C@@]1(C2CCCC2)Cc2cc(OCC(=O)O)c(Cl)c(Cl)c2C1=O
[2]
  Potency: inactive
[3]
  Potency: inactive
[4]
  Potency: inactive
[5]
  Potency: 17.5 µM (active)
[8]
  activity: 5.42%
[9]
  activity change, negative = inhibition: 7.12%

## CC(O)C(O)[C@H]1CNc2nc(N)[nH]c(=O)c2N1 (some centres undefined)
[8]
  activity: -9.57%
[9]
  activity change, negative = inhibition: 4.12%

## CC(=O)NCCc1c[nH]c2ccc(O)cc12
[10]
  Potency: inactive

## CC(C)(CO)Cc1cc(C(C)(C)C)c(O)c(C(C)(C)C)c1
[3]
  Potency: inactive
[4]
  Potency: inactive
[5]
  Potency: 49.4 µM (active)

## Nc1ncnc2c1c(-c1ccc(Oc3ccccc3)cc1)cn2C1CCCC1
[10]
  Potency: 1.64 µM (active)
[1]
  Potency: 2.59 µM (active)

## CC1=C(/C=C/C(C)=C/C=C/C(C)=C\C(=O)O)C(C)(C)CCC1
[10]
  Potency: inactive
[1]
  Potency: inactive

## CCCC(=O)NCCc1c2n(c3ccc(OC)cc13)CCCc1ccccc1-2
[2]
  Potency: inactive
[3]
  Potency: inactive
[4]
  Potency: inactive
[5]
  Potency: 7.84 µM (active)

## C=CCN1CCc2c(cc(O)c(O)c2Br)[C@@H](c2ccccc2)C1
[8]
  activity: 62%
[9]
  activity change, negative = inhibition: 5.44%

## C=CCN1CCc2c(cc(O)c(O)c2Cl)C(c2ccccc2)C1 (centres undefined)
[8]
  activity: 72.4%
[9]
  activity change, negative = inhibition: 5.83%

## N#C/C(=C\c1ccc(O)c(O)c1)C(=O)NCCc1ccccc1
[8]
  activity: 85.9%
[9]
  Potency: 0.432 µM (active)

## O=C(O)/C=C/c1ccc(O)c(O)c1
[8]
  activity: 150%
[9]
  activity change, negative = inhibition: 0.674%

## NC/C=C\C(=O)O
[8]
  activity: -3.77%
[9]
  activity change, negative = inhibition: 4.36%

## Oc1cc(O)c2c(c1)O[C@H](c1ccc(O)c(O)c1)[C@@H](O)C2
[8]
  activity: 171%
[9]
  activity change, negative = inhibition: 4.5%

## C=CCN1CCc2cc(O)c(O)cc2C(c2ccccc2)C1 (centres undefined)
[8]
  activity: 101%
[9]
  activity change, negative = inhibition: 8.51%

## O=C(O)Cc1ccc(O)c(O)c1
[8]
  activity: 122%
[9]
  activity change, negative = inhibition: 5.19%

Source: PubChem BioAssay (NCATS)
